# Assay outcomes as filed in PubChem BioAssay.
# Rows were chosen to be rich in hits. Some 12% of all compounds tested hit in one or more screens of this group.
# PLK1 PBD block: qHTS for Inhibitors of PLK1-PDB (polo-like kinase 1 - polo-box domain): Primary Screen; Serine/threonine-protein kinase PLK1 (Homo sapiens), P53350; Plk1 PBD binding of FITC phosphopeptide, fluorescence polarization; Potency, µM, without a hit: max response, negative = inhibition, actives largely listed as inhibitors; hit rate 2.8% among 360,000; AID 720504, 2013; further: series mostly up to about 57 µM; on the % scale 0 is the no-effect control and ±100 the full control effect; nearly all actives have a fitted effect of over 65% in size
# Sfp inh: qHTS Assay for Inhibitors of Bacillus subtilis Sfp phosphopantetheinyl transferase (PPTase). Biochemical Sfp PPTase activity, qHTS. 4'-phosphopantetheinyl transferase ffp (Bacillus subtilis), Q9F4F7. hit rate 3.5% among 310,000. Potency, µM, without a hit: largest response in the series, negative = inhibition, hits mostly inhibitors;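 further: the enzyme is Sfp with the accession as filed and its product quenches rhodamine fluorescence; 0% = enzyme reaction without inhibitor and -100% = no enzyme wells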
#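 Compounds were incubated with enzyme (final 15 nM) for 15 min at room temperature before substrate addition started the reaction. Fluorescence at 525 nm excitation, 598 nm emission was recorded immediately and after 30 minutes.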
# JMJD2A Tudor inh: qHTS Assay for Inhibitors of JMJD2A-Tudor Domain | AlphaScreen JMJD2A-Tudor / H3K4me3 peptide binding | Potency, µM (highest dose often 114 µM), for inactives: at the highest dose activity change, negative = inhibition, usual class: inhibitors | hit rate 4.4% among 390,000 | AID 504339, 2011; further: on the % scale 0 is the no-effect control and ±100 the full control effect; nearly all actives have a fitted effect of over 50% in size
# BAZ2B block: qHTS Assay for Inhibitors of BAZ2B | Bromodomain adjacent to zinc finger domain protein 2B (Homo sapiens), Q9UIF8 | AlphaScreen BAZ2B-H3K14Ac peptide displacement | Potency, µM (doses to about 114 µM), for inactives: top-dose activity change, negative = inhibition, hits mostly inhibitors | hit rate 4.4% among 360,000 | AID 504333, 2011; further: on the % scale 0 is the no-effect control and ±100 the full control effect; nearly all actives have a fitted effect of over 60% in size
#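 Multi-concentration screen (max 110 uM) measuring displacement of acetylated histone H3 peptide from BAZ2B by AlphaScreen, using 50 nM protein, 50 nM peptide and 10 ug/mL streptavidin donor plus Ni-chelate acceptor beads.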
# G9a inh: qHTS Assay for Inhibitors of Histone Lysine Methyltransferase G9a; hit rate 8.8% among 350,000; Potency, µM (highest dose often 102 µM), for inactives: top-dose activity, negative = inhibition, most hits filed as inhibitors; G9a H3K9 monomethylation, AlphaScreen, 2 h; AID 504332, 2011; further: on the % scale 0 is the no-effect control and ±100 the full control effect; nearly all actives have a fitted effect of over 75% in size
# Target sequence (Q96KQ7 913-1193 limits assumed): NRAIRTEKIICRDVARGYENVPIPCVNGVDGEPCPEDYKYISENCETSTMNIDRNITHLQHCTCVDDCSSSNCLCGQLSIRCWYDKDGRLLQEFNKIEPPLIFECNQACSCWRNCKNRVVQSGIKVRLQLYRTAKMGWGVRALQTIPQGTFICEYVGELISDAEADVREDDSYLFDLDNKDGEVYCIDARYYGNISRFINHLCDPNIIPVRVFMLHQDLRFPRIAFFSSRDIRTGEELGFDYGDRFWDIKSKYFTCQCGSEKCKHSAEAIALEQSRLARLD
#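 Compounds were preincubated with 20 nM G9a for 15 min, after which biotinylated H3K9 peptide (500 nM) and SAM (20 uM) started a 2 h room-temperature reaction. Monomethylated product was quantified by antibody-based AlphaScreen chemiluminescence.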
# HP1b binding inh: HTS for Inhibitors of HP1-beta Chromodomain Interactions with Methylated Histone Tails. Potency, µM (titrated, usually from 114 µM), for the others: at the top dose activity change, negative = inhibition, hits mostly inhibitors. AlphaScreen HP1-beta / biotin-H3K9me3 peptide binding. hit rate 0.56% among 390,000. Chromobox protein homolog 1 (Homo sapiens), P83916; further: nearly all actives have a fitted effect of over 70% in size
# Target sequence (P83916 whole entry, looked up): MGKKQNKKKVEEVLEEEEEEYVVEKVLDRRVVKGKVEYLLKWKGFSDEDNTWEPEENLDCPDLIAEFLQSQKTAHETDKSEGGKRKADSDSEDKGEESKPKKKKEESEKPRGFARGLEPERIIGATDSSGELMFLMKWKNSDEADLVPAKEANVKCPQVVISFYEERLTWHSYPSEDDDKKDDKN
#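 Compound inhibition of the preformed complex between 50 nM HP1-beta and 50 nM biotinylated H3K9me3 peptide was read by AlphaScreen. Buffer was PBS pH 7.4 with 0.01% Tween-20. Incubations ran 30 min at room temperature, with 10 ug/mL donor/acceptor beads.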
# * hit, by the source's call; ? = inconclusive; · = no result shown; [ ] = another dose, or the depositor's remark. The call rests on the fitted dose curve; in most records, active means well fitted curve in the direction sought with a large enough effect; inconclusive means small, poorly fitted or top-dose-only effect, or another doubt; inactive means no such curve, though single readings can be large; an effect the other way counts as inactive or inconclusive. Potency means the concentration at half of the fitted maximal effect.
SMILES,PLK1 PBD block,Sfp inh,JMJD2A Tudor inh,BAZ2B block,G9a inh,HP1b binding inh
OCc1ccc(-c2ccc(-c3ccc(CO)s3)o2)s1,·,-26%,·,·,1.6µM*,·
CN1CCN(c2ncc3nc(CCc4ccccc4)c(=O)n(C)c3n2)CC1,·,3%,·,·,11%[0.501 µM],·
CC(=O)c1cccc(Nc2nc(N3CCOCC3)nc(N3CCOCC3)n2)c1,3%,19%,-10%,?,·,0%
COc1ccc(C2c3sc(=O)[nH]c3SC3C4CCC(C4)C23)cc1OC (stereo not given),?,2%,?,?,8.9µM*,?
Cn1c(-c2ccc(=O)[nH]c2)nc2ccccc21,-8%,18µM*,-14%[11.4 µM],9%,·,27%
Cc1ccc(CCNC(=O)c2ccc(NC(=O)N3CCSc4ccccc43)cc2)cc1,·,·,0%,2%,-3%[59 µM],23%
Nc1nc(-c2ccc(Cl)cc2)c(N=Nc2ccc(S(=O)(=O)N3CCOCC3)cc2)s1,-3%,-4%,?,7.1µM*,?,?
CC(C)(C)OC(=O)N[C@@H](Cc1ccccc1)c1nnc(S(=O)(=O)Cc2ccccc2)o1,·,8.9µM*,·,-28%,11µM*,·
Cc1ccc(C(=O)O)cc1NC(=S)NC(=O)Cc1ccccc1,-9%,5%,4%,3%,-7%,33%
O=C(CN1CCN(c2nc(-c3ccc(F)cc3)cs2)CC1)Nc1ccc2c(c1)OCO2,0%,2%,-26%,?,45µM*,-24%
COC(=O)C(Cc1ccccc1)NC(=O)c1cccc(S(=O)(=O)N(C)C)c1 (stereo not given),-9%,7%,-1%,-10%,3%,22%
Cc1ccc(S(=O)(=O)NC(C)C(=O)Nc2ccc3c(c2)OCO3)cc1 (stereo not given),-4%,6%,-8%,11%,50µM*,17%
Cc1nc2ccc(S(=O)(=O)N(C)CC(=O)NCc3ccc4c(c3)OCO4)cc2s1,-11%,19%,-8%,0%,10%[2.33 µM],5%
Cc1ccc(C(=O)Oc2oc(-c3ccco3)nc2C=Nc2ccc(Cl)cc2)cc1,4.7µM*,?,-8%,-4%,50µM*,18%
O=C(Cc1c2ccccc2nc2ccccc12)c1ccccc1,-5%,8%,-6%,-5%,3%,18%
CCCCn1nnnc1C1(C)CCC(=O)N1CCc1ccc(OC)c(OC)c1 (stereo not given),1%,·,·,·,·,·
Cc1ccc(CNC(=O)c2cc(=O)c3cc(C)cc(C)c3o2)cc1,·,·,-12%,-8%,-36%[59 µM],27%
CSc1nnc(-c2sc3cc(C(F)(F)F)cnc3c2-c2cccnc2)n1C,-3%,25%,-8%,5%,50µM*,20%
COc1ccc(NS(=O)(=O)c2ccc3c(c2)Cc2ccccc2-3)cn1,-5%,71µM*,-30%,-37%,-11%[59 µM],-5%
CCOc1cc(C(=O)NC(=S)Nc2ccc(Cl)c(C(=O)O)c2)cc(OCC)c1OCC,?,?,?,-26%,40µM*,-4%
Cc1noc(C)c1-c1cccc(-c2nn3c(=O)cc(N4CCNCC4)nc3s2)c1,·,·,-26%,·,·,·
COCCn1nnnc1C(C(C)C)N1CCCC(C)C1 (stereo not given),4%,6%,7%,-16%,-18%,7%
COc1ccccc1CNC(=O)CCc1nnc2ccc(NCCCN3CCCC3=O)nn12,21µM*,12%,-27%,-4%[57.1 µM],28%,19%
Clc1ccc(/C=N/Nc2nn[nH]n2)cc1,-9%,-18%,?,-3%,10µM*,29%
O=C(Cc1ccc(F)cc1)N/N=C/c1ccccn1,-1%,56µM*,5%,?,4µM*,37%
SMILES,PLK1 PBD block,Sfp inh,JMJD2A Tudor inh,BAZ2B block,G9a inh,HP1b binding inh
O=C(N/C(=C\c1ccccc1)C(=O)N1CCCCCC1)c1ccccc1,30µM*,18%,?,-3%,2%,?
CCCn1c(=O)c2ccccc2n2c(SCC(=O)c3ccc(F)cc3)nnc12,·,-11%,·,12%,3%[2.33 µM],·
CCSc1ccccc1C(=O)Nc1cccc(OC)c1,0%,0%,-4%,-27%,?,34%
CCOc1ccc(-c2cnc(NCc3cccc(Cl)c3)n2C)cc1,·,·,20µM*,?,7.9µM*,?
COc1ccc(NC(=O)c2ccc(Cc3ccc(C)cc3)o2)cc1,-16%,-4%,0%[57.1 µM],4%,?,27%
COC(=O)C1C(=O)C(C(=O)/C=C/c2ccccc2)C(=O)CC1(C)C (stereo not given),-10%,-1%,-28%,-37%,?,29%
CC(C)CN(C[C@@H](OP(=O)(O)O)[C@H](Cc1ccccc1)NC(=O)O[C@@H]1CCOC1)S(=O)(=O)c1ccc(N)cc1,·,-8%,·,·,15%[12.7 µM],·
CCOc1cc(-c2cc(-c3ccc(C)o3)nc(N)c2C#N)ccc1O,-4%,-7%,-12%,4%,40µM*,23%
O=C(NCCc1ccc(Cl)cc1)c1cccn1-c1nnc(N2CCCC2)s1,·,·,-18%,-23%,-4%[59 µM],25%
COc1cccc(Cn2c(=O)c(-c3ccc(Cl)cc3)nc3cnc(OC)nc32)c1,·,-8%,·,·,2%[0.501 µM],·
Cc1ccccc1C(=O)N/N=C/c1ccccn1,-2%,71µM*,?,4%,-3%,5%
Clc1cccc(OCCN2CCNCC2)c1,-13%,-21%,18µM*,-33%,14µM*,?
O=c1cc(-c2ccccc2F)[nH]c2cc3c(cc12)OCO3,·,·,·,·,-7%[59 µM],·
Cc1ccccc1OCCNc1cc(N2CCNCC2)ccc1[N+](=O)[O-],·,-2%,·,?,32µM*,·
Cc1ccc(NC(=S)N2CCC(N(C)CC3CCCO3)CC2)c(C)c1 (stereo not given),-2%,5%,-12%,-5%,7%[59 µM],7%
CC1SC(=NC(=O)c2ccco2)NC1=O (stereo not given),-30%,-8%,?,5%,50µM*,-5%
c1ccc(-n2c(-c3ccco3)nnc2-c2ccco2)cc1,-8%,13%,-3%,13%,30%[12.7 µM],31%
COc1ccccc1-c1oc2ccccc2c1C#CCCO,3%,·,?,50µM*,-40%[0.501 µM],62%
N#CC1=C(O)C(c2ccccc2)n2c1nc(=O)c1ccccc12 (stereo not given),-5%,-2%,-20%,?,25µM*,30%
COC(=O)CNC(=O)C1(C)C=CC2(CCCCC2)N1C(C)=O (stereo not given),·,16%,·,·,·,·
